# Test results published in PubChem BioAssay (EPA / NIEHS).
# Results filed as inconclusive are left out. Calls of active or inactive are those of the source. Rule for the calls, unless noted: active = hit-call score of the fitted dose curve at least 0.9, where 1 is the maximum; inactive = score below 0.9.
# How the values were obtained:
# [1] = read-out: Monocyte Chemoattractant Protein-1 (MCP1), CCL2 (gene 6347); assay: BSK_LPS_MCP1: BioMAP Diversity Plus: LPS Assay for Monocyte Chemoattractant Protein-1 (MCP1) Biomarker Activity (AID 2283081); details: primary human HUVEC with PBMC; actives raise or lower the signal;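 for AC50: co-culture stimulated with LPS; secreted MCP-1 protein quantified by ELISA in culture supernatant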
# In short: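 Secreted MCP-1 read by ELISA at 24 h post-dosing in an LPS-activated co-culture of endothelial cells with peripheral blood mononuclear cells. Fits run in both directions, DMSO as baseline; parallel SRB staining tracks overt cytotoxicity.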
# [2] = BSK_LPS_PGE2: BioMAP Diversity Plus: LPS Assay for Prostaglandin E2 (PGE2) Biomarker Activity (AID 2283082); details: primary human HUVEC with PBMC; actives raise or lower the signal;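 for AC50: secreted prostaglandin E2 measured by ELISA in LPS-stimulated co-culture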
# In short: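 LPS-activated HUVEC/PBMC co-culture; cmpd dosed, 24 h; PGE2 by ELISA; bidirectional fit vs DMSO; SRB (0.1%, TCA-fixed, 560 nm) in parallel plates for overt cytotox.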
# [3] = read-out: Macrophage colony-stimulating factor (MCSF), CSF1 (gene 1435); assay: BSK_LPS_MCSF: BioMAP Diversity Plus: LPS Assay for Macrophage colony-stimulating factor (MCSF) Biomarker Activity (AID 2283083); details: primary human HUVEC with PBMC; actives raise or lower the signal
# In short: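 Bidirectional fitting against DMSO was applied to M-CSF levels read by ELISA at 24 h post-dose. The system pairs human umbilical vein endothelium with peripheral blood mononuclear cells; parallel SRB staining tracked cytotoxicity.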
# [4] = read-out: Tissue Factor, F3 (gene 2152); assay: BSK_LPS_TissueFactor: BioMAP Diversity Plus: LPS Assay for Tissue Factor Biomarker Activity (AID 2283084); details: primary human HUVEC with PBMC; actives raise or lower the signal
# In short: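 Compound was added to an endothelial cell/PBMC co-culture, and after 24 h tissue factor (CD142) was read by ELISA. Gain or loss of signal was fitted against a DMSO baseline, and parallel SRB staining (560 nm) tracked overt cytotoxicity.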
# [5] = read-out: Tumor necrosis factor (Homo sapiens) (UniProt P01375); assay: BSK_LPS_TNFa: BioMAP Diversity Plus: LPS Assay for Tumour Necrosis Factor alpha (TNFa) Biomarker Activity (AID 2283085); details: primary human HUVEC with PBMC; actives raise or lower the signal
# In short: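 Read-out is ELISA of TNFa in primary human endothelial cell–PBMC co-cultures at 24 h after compound. Activity in either direction was fitted against DMSO.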
# [6] = read-out: Vascular cell adhesion molecule 1 (VCAM1), VCAM1 (gene 7412); assay: BSK_LPS_VCAM1: BioMAP Diversity Plus: LPS Assay for Vascular cell adhesion molecule 1 (VCAM1) Biomarker Activity (AID 2283086); details: primary human HUVEC with PBMC; actives raise or lower the signal
# In short: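 HUVEC + PBMC co-culture, LPS system; compound 24 h; VCAM-1 by ELISA; bidirectional fit vs DMSO control; parallel SRB (0.1%, TCA-fixed, 560 nm) for cytotoxicity.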
# CD38, CD38 (gene 952) = assay: BSK_SAg_CD38: BioMAP Diversity Plus: SAg Assay for CD38 Biomarker Activity (AID 2283087); details: primary human HUVEC with PBMC; actives raise or lower the signal
# In short: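 Human HUVEC plus PBMC co-culture stimulated with superantigen; CD38 measured by ELISA 24 h after chemical dosing. Fluorescence read-out, bidirectional fit against DMSO; cytotoxicity tracked in parallel by SRB and Alamar Blue.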
# CD40, CD40 (gene 958) = assay: BSK_SAg_CD40: BioMAP Diversity Plus: SAg Assay for CD40 Biomarker Activity (AID 2283088); details: primary human HUVEC with PBMC; actives raise or lower the signal
# In short: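 CD40 is measured by fluorescence ELISA in an endothelial/PBMC primary human co-culture at 24 h post-dose. Fitting is bidirectional, DMSO baseline. Parallel SRB staining (560 nm) flags cytotoxicity.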
# [7] = read-out: Monocyte Chemoattractant Protein-1 (MCP1), CCL2 (gene 6347); assay: BSK_SAg_MCP1: BioMAP Diversity Plus: SAg Assay for Monocyte Chemoattractant Protein-1 (MCP1) Biomarker Activity (AID 2283090); details: primary human HUVEC with PBMC; actives raise or lower the signal
# In short: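 MCP-1 levels in the endothelial–PBMC SAg co-culture were quantified by ELISA at 24 h post-dosing; both increases and decreases versus DMSO scored. Cytotoxicity monitored by SRB total protein in parallel cultures.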
# [8] = read-out: E-selectin (Homo sapiens) (UniProt P16581); assay: BSK_SAg_Eselectin: BioMAP Diversity Plus: SAg Assay for Eselectin Biomarker Activity (AID 2283091); details: primary human HUVEC with PBMC; actives raise or lower the signal
# In short: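 Cell-surface E-selectin is read by ELISA at 24 h in the SAg co-culture of HUVEC and PBMC. Curves are fitted in both directions relative to DMSO. Parallel SRB total-protein staining tracks overt toxicity.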
# [9] = read-out: Monokine induced gamma interferon (MIG), CXCL9 (gene 4283); assay: BSK_SAg_MIG: BioMAP Diversity Plus: SAg Assay for Monokine induced gamma interferon (MIG) Biomarker Activity (AID 2283092); details: primary human HUVEC with PBMC; actives raise or lower the signal
# In short: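 Endothelial cells and PBMC were co-cultured, exposed to test chemicals, and sampled 24 h later. MIG was measured by ELISA, and responses were fitted in both directions relative to DMSO.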
# [10] = BSK_SAg_PBMCCytotoxicity: PBMC Cytotoxicity Assessment in the BioMAP Diversity Plus: SAg Assay (AID 2283093); details: primary human HUVEC with PBMC;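 note: PBMC viability measured as Alamar Blue reduction fluorescence at 546/580 nm; fitted both ways against DMSO so a hit may be loss or gain of signal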;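 for AC50: PBMC superantigen activated with SEB plus TSST-1 one hour after compound addition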
# In short: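 HUVEC/PBMC co-culture; PBMC exposed to chemical 1 h before SEB and TSST-1 activation (20 ng/mL each), incubated 90 h, then Alamar Blue 6 h, fluorescence 546/580 nm. Bidirectional fit versus DMSO baseline.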
# [11] = read-out: Interleukin-8 (IL8), CXCL8 (gene 3576); assay: BSK_SAg_IL8: BioMAP Diversity Plus: SAg Assay for Interleukin-8 (IL8) Biomarker Activity (AID 2283094); details: primary human HUVEC with PBMC; actives raise or lower the signal
# In short: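 ELISA read-out of IL-8 in a primary human vascular co-culture (umbilical vein endothelium plus PBMC), taken 24 h after compound addition. Values derive from bidirectional fits against DMSO negative controls.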
# [12] = BSK_SAg_Proliferation: Cell Proliferation Assessment in the BioMAP Diversity Plus: SAg Assay (AID 2283095); details: primary human HUVEC with PBMC;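 note: relative cell number as total protein by SRB absorbance in sub-confluent culture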
# In short: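 Cells (endothelium plus PBMC, human primary) were dosed with chemical, cultured 96 h, fixed in 10% TCA and stained with 0.1% SRB. Absorbance at 560 nm gave relative protein, fitted bidirectionally relative to DMSO.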
# [13] = BSK_SAg_SRB: Viability Assessment in the BioMAP Diversity Plus: SAg Assay (AID 2283096); details: primary human HUVEC with PBMC;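 note: cells read one day after compound addition; hits may be either gain or loss of signal compared with DMSO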
# In short: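 Human umbilical vein endothelial cells co-cultured with PBMC, read 24 h after compound dosing. Total protein measured by sulforhodamine B staining (0.1% SRB after 10% TCA fixation, absorbance 560 nm); bidirectional fit versus DMSO baseline.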
# CD69, CD69 (gene 969) = assay: BSK_SAg_CD69: BioMAP Diversity Plus: SAg Assay for CD69 Biomarker Activity (AID 2283089); details: primary human HUVEC with PBMC; actives raise or lower the signal;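 for AC50: cell surface CD69 protein quantified by ELISA with fluorescence detection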
# In short: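 Primary human vascular co-culture (umbilical vein endothelium with peripheral blood mononuclear cells) exposed to test chemical for 24 h. CD69 levels quantified by fluorescence ELISA; DMSO served as negative control for bidirectional fitting.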
# [14] = biological target: human CYP19A1, CYP19A1 (gene 1588) (UniProt P11511); assay: NVS_ADME_hCYP19A1: NovaScreen (NVS) CYP450-related Enzyme Activity (ADME) Assay for human CYP19A1 (AID 2283098; active = hit-call score of the fitted dose curve at least 0.9, where 1 is the maximum)
# In short: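 Recombinant enzyme in a cell-free format, read 0.5 h after dosing by fluorescence from a fluorogenic substrate. Loss of signal was fitted against acetonitrile as baseline. Primary screen in duplicate at 10 uM, actives then tested in concentration series.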
# [15] = biological target: human CYP1A1, CYP1A1 (gene 1543) (UniProt P04798); assay: NVS_ADME_hCYP1A1: NovaScreen (NVS) CYP450-related Enzyme Activity (ADME) Assay for human CYP1A1 (AID 2283100; active = hit-call score of the fitted dose curve at least 0.9, where 1 is the maximum)
# In short: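 Chemicals were first tested in duplicate at 10 uM, and those passing a 30% inhibition threshold were rerun as concentration series topping at 20 uM. Fluorescence read-out of recombinant enzyme turnover after 1 h, relative to acetonitrile.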
# [16] = biological target: human CYP2B6, CYP2B6 (gene 1555) (UniProt P20813); assay: NVS_ADME_hCYP2B6: NovaScreen (NVS) CYP450-related Enzyme Activity (ADME) Assay for human CYP2B6 (AID 2283101; active = hit-call score of the fitted dose curve at least 0.9, where 1 is the maximum)
# In short: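 Cell-free recombinant enzyme assay with a fluorogenic substrate; fluorescence intensity read 1 hour after dosing. Loss of signal relative to acetonitrile negative control indicates inhibition. Primary screen run in duplicate at 10 uM, actives then tested in concentration series.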
# [17] = biological target: human CYP1A2, CYP1A2 (gene 1544) (UniProt P05177); assay: NVS_ADME_hCYP1A2: NovaScreen (NVS) CYP450-related Enzyme Activity (ADME) Assay for human CYP1A2 (AID 2283102; active = hit-call score of the fitted dose curve at least 0.9, where 1 is the maximum;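 note: fluorescence from turnover of a fluorogenic substrate by recombinant insect-cell CYP1A2; potency for inhibition since loss of fluorescence marks reduced CYP1A2 activity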)
# In short: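 Enzyme activity of insect-cell-expressed human CYP1A2 measured by fluorescence 0.5 h after compound addition, relative to acetonitrile. Compounds first tested in duplicate at 10 uM, actives followed up in concentration series.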
# Tumor necrosis factor (Homo sapiens), sequence (P01375 whole entry, looked up): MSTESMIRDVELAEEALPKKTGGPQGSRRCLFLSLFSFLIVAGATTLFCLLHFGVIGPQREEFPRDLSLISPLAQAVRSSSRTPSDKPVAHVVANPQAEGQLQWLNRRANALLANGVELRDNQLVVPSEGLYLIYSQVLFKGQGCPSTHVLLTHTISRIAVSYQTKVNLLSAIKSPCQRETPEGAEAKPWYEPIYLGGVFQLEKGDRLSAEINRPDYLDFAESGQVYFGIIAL
# E-selectin (Homo sapiens), sequence (P16581 whole entry, looked up): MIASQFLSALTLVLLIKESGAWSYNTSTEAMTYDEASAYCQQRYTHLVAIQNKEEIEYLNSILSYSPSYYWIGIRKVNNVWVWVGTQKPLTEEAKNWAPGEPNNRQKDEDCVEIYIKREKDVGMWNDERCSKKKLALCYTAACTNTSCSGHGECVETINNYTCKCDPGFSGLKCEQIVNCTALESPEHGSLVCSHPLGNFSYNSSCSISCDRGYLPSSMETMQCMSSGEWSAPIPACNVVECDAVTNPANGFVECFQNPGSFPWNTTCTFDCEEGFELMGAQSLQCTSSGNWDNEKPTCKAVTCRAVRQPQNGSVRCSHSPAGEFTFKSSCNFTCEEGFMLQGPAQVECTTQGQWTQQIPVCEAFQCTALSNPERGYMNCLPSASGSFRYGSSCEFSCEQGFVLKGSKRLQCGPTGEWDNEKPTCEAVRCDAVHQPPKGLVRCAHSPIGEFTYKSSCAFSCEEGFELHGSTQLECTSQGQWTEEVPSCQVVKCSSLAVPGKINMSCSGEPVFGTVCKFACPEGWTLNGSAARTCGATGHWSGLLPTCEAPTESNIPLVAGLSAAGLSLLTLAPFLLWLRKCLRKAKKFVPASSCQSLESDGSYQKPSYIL
# human CYP1A2, CYP1A2 (gene 1544), sequence (P05177 whole entry, looked up): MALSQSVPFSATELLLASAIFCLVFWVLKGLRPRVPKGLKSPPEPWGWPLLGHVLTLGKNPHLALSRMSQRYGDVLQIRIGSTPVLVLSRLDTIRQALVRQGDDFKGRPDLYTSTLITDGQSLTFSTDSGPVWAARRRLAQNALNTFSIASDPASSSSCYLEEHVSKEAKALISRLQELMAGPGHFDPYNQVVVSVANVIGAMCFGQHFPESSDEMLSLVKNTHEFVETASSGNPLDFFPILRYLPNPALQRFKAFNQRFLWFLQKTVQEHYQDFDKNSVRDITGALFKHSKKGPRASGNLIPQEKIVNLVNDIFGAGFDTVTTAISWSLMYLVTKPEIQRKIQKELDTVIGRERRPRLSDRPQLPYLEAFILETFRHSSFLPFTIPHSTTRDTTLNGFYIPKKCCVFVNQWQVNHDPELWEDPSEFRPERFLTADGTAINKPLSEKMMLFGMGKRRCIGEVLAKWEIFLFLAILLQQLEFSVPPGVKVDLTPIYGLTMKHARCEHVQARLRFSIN
# human CYP19A1, CYP19A1 (gene 1588), sequence (P11511 whole entry, looked up): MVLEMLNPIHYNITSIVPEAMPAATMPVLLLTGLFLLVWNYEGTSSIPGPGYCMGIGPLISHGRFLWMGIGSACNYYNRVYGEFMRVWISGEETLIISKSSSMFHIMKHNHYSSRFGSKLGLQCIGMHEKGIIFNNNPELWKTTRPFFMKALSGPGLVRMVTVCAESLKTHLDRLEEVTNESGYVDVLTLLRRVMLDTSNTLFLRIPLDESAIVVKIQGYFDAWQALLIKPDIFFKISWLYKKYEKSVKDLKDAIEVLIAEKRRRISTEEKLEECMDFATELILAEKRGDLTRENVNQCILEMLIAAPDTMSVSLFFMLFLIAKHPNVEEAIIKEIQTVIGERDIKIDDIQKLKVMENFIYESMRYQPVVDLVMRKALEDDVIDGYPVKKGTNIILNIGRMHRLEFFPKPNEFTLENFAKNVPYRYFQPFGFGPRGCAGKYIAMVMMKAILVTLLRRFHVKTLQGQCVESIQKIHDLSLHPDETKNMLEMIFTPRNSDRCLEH
# human CYP2B6, CYP2B6 (gene 1555), sequence (P20813 whole entry, looked up): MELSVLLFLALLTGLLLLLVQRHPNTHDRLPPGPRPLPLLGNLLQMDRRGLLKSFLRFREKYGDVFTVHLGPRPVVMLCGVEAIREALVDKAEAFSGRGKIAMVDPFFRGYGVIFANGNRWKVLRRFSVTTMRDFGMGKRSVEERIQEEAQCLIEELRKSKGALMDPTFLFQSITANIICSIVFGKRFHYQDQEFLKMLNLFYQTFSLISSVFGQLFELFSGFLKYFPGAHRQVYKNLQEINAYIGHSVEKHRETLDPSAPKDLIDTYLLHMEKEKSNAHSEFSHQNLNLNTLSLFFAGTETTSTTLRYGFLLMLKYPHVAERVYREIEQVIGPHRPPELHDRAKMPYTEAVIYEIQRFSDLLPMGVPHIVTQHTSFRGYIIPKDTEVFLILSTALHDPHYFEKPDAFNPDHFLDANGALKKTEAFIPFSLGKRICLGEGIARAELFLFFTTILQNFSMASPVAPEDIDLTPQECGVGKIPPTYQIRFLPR
# human CYP1A1, CYP1A1 (gene 1543), sequence (P04798 whole entry, looked up): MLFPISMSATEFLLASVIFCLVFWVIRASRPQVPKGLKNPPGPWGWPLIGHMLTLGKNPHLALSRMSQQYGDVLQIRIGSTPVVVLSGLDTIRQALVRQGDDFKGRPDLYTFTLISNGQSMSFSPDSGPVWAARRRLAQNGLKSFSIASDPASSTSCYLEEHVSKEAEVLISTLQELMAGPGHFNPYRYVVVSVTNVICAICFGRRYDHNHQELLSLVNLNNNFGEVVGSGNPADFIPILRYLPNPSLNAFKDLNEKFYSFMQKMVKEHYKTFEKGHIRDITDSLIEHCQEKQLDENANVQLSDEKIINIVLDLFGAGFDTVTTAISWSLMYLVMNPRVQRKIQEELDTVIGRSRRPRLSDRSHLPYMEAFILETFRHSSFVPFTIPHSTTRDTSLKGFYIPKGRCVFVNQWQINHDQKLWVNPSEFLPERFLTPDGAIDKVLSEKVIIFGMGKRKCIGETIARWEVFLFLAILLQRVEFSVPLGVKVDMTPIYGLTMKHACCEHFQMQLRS
compound,measurement,setting,value
COc1cc(C=O)cc2c1[C@H](COC(N)=O)[C@]1(OC(C)=O)ON2C[C@H]2[C@@H]1N2C(C)=O,AC50,[1],5.86 µM (active)
same,outcome,[2],inactive
same,AC50,[3],3.97 µM (active)
same,AC50,[4],14.3 µM (active)
same,outcome,[5],inactive
same,AC50,[6],16.7 µM (active)
same,AC50,"CD38, CD38 (gene 952)",15.9 µM (active)
same,AC50,"CD40, CD40 (gene 958)",18.2 µM (active)
same,AC50,[7],5.75 µM (active)
same,AC50,[8],21.4 µM (active)
same,AC50,[9],28.7 µM (active)
same,AC50,[10],4.25 µM (active)
same,AC50,[11],8.56 µM (active)
same,AC50,[12],0.402 µM (active)
same,AC50,[13],4.34 µM (active)
Cc1ccc(N=C=O)cc1N=C=O,outcome,[1],inactive
same,outcome,[2],inactive
same,outcome,[3],inactive
same,outcome,[4],inactive
same,outcome,[5],inactive
same,outcome,[6],inactive
same,outcome,"CD38, CD38 (gene 952)",inactive
same,outcome,"CD40, CD40 (gene 958)",inactive
same,outcome,"CD69, CD69 (gene 969)",inactive
same,outcome,[7],inactive
same,outcome,[10],inactive
same,outcome,[11],inactive
same,AC50,[12],10.5 µM (active)
same,outcome,[13],inactive
C[N+](C)(C)CC1CO1 (centres undefined),outcome,[1],inactive
same,outcome,[2],inactive
same,outcome,[3],inactive
same,outcome,[4],inactive
same,outcome,[5],inactive
same,outcome,[6],inactive
same,outcome,"CD38, CD38 (gene 952)",inactive
same,outcome,"CD40, CD40 (gene 958)",inactive
same,outcome,[7],inactive
same,outcome,[8],inactive
same,outcome,[9],inactive
same,outcome,[10],inactive
same,outcome,[11],inactive
same,outcome,[12],inactive
same,outcome,[13],inactive
CS(=O)(=O)NC(=O)c1cc(Oc2ccc(C(F)(F)F)cc2Cl)ccc1[N+](=O)[O-],outcome,[1],inactive
same,outcome,[2],inactive
same,outcome,[3],inactive
same,outcome,[4],inactive
same,outcome,[5],inactive
same,outcome,[6],inactive
same,outcome,"CD38, CD38 (gene 952)",inactive
same,outcome,"CD40, CD40 (gene 958)",inactive
same,outcome,"CD69, CD69 (gene 969)",inactive
same,outcome,[7],inactive
same,outcome,[10],inactive
same,outcome,[11],inactive
same,outcome,[12],inactive
same,outcome,[13],inactive
same,outcome,[14],inactive
CC(C)N(Cc1ccccc1)C(=O)C(C)(C)C,outcome,[1],inactive
same,outcome,[2],inactive
same,outcome,[3],inactive
same,outcome,[4],inactive
same,outcome,[5],inactive
same,outcome,[6],inactive
same,outcome,"CD38, CD38 (gene 952)",inactive
same,outcome,"CD40, CD40 (gene 958)",inactive
same,outcome,[7],inactive
same,outcome,[8],inactive
same,outcome,[9],inactive
same,outcome,[10],inactive
same,outcome,[11],inactive
same,outcome,[12],inactive
same,outcome,[13],inactive
c1ccc(C2CO2)cc1 (centres undefined),outcome,[1],inactive
same,outcome,[2],inactive
same,outcome,[3],inactive
same,outcome,[4],inactive
same,outcome,[5],inactive
same,outcome,[6],inactive
same,outcome,"CD38, CD38 (gene 952)",inactive
same,outcome,"CD40, CD40 (gene 958)",inactive
same,outcome,"CD69, CD69 (gene 969)",inactive
same,outcome,[7],inactive
same,outcome,[10],inactive
same,outcome,[11],inactive
same,outcome,[12],inactive
same,outcome,[13],inactive
Brc1ccc(Oc2ccccc2)cc1,outcome,[1],inactive
same,outcome,[2],inactive
same,outcome,[3],inactive
same,outcome,[4],inactive
same,outcome,[5],inactive
same,outcome,[6],inactive
same,outcome,"CD38, CD38 (gene 952)",inactive
same,outcome,"CD40, CD40 (gene 958)",inactive
same,outcome,[7],inactive
same,outcome,[8],inactive
same,outcome,[10],inactive
same,outcome,[11],inactive
same,outcome,[12],inactive
same,outcome,[13],inactive
CCCCCCCCn1sccc1=O,AC50,[1],6.88 µM (active)
same,AC50,[2],857 nM (active)
same,AC50,[3],7.58 µM (active)
same,AC50,[4],4.04 µM (active)
same,AC50,[5],1.04 µM (active)
same,AC50,[6],6.97 µM (active)
same,AC50,"CD38, CD38 (gene 952)",7.73 µM (active)
same,AC50,"CD40, CD40 (gene 958)",10.2 µM (active)
same,AC50,"CD69, CD69 (gene 969)",10.7 µM (active)
same,AC50,[7],11.7 µM (active)
same,AC50,[10],3.84 µM (active)
same,AC50,[11],13.4 µM (active)
same,AC50,[12],1.76 µM (active)
same,AC50,[13],20.8 µM (active)
same,outcome,[15],inactive
same,AC50,[16],975 nM (active)
same,AC50,[17],5.97 µM (active)
